Mtb hypoxia inh: PubChem AID 1159583. M. tuberculosis hypoxia-regulated fluorescent reporter, fluorescence. fluorescence inhibition, % (test concentration not listed). 0.1% of 300,000 active; in the data active means fluorescence inhibition mostly above about 23%, no sharp cut-off; inactive means mostly below about 17%
3CLpro inhibitor: SARS-CoV 3CLpro protease inhibitors, primary screen, biochemical, quenched FRET. recombinant SARS-CoV 3CLpro, quenched FRET peptide cleavage. inhibition, % at 6 µM. 0.14% of 290,000 active. AID 1706, 2009; in the data active means inhibition above about 12%
CCHF vOTU inh-1: CCHFV vOTU protease inhibitors, primary screen, biochemical, Pep-AMC substrate, fluorescence | inhibition, % at 11.5 µM | Crimean-Congo hemorrhagic fever virus L polyprotein viral ovarian tumor (vOTU) protease … | 0.55% of 370,000 active; further: 0% = vehicle wells with enzyme and 100% = no enzyme wells
SSB-PriA inh: inhibitors of Klebsiella pneumoniae PriA binding to SSB C-terminal tail, primary screen, biochemical, AlphaScreen | AlphaScreen SSBct-PriA binding, biotinylated peptide | inhibition, % at 33 µM | 0.6% of 430,000 active; in the data active means inhibition mostly above about 37%, no sharp cut-off; inactive means mostly below about 20%;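 further: plate controls were negative control peptide for no effect and reference peptide for full effect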
DUSP3 inh: VHR1 phosphatase inhibitors, primary screen, biochemical, absorbance, uHTS; recombinant VHR phosphatase, pNPP absorbance; inhibition, % at 13.3 µM; Dual specificity protein phosphatase 3 (Homo sapiens), P51452; AID 1654, 2009; 0.52% of 290,000 active; in the data active means inhibition above about 50%
Target sequence (P51452 whole entry, looked up): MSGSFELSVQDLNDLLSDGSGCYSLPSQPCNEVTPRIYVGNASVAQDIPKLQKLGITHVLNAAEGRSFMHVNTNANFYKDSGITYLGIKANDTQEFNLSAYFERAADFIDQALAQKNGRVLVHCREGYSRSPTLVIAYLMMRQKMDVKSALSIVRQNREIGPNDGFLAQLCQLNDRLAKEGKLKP
CCHF vOTU inh-2: CCHFV vOTU protease inhibitors, confirmation, biochemical, Pep-AMC substrate, fluorescence | inhibition, % at 11.5 µM | shares compounds with CCHF vOTU inh-1 | Recombinant CCHFV vOTU | 17% of 1,900 active
* marks the source's active call; other numbers are inactive results; . = no result shown. Sampled rows, rich in hits. Any-hit rate of the full collection: about 1.3%. Unless noted, no stated cut-off is given here; in the data, active means inhibition above about 30%; inactive means the rest.

SMILES	Mtb hypoxia inh	3CLpro inhibitor	CCHF vOTU inh-1	SSB-PriA inh	DUSP3 inh	CCHF vOTU inh-2
CCc1nnc(N/N=C/c2cccs2)n1N	.	0	89*	.	15	-3
O=C(COC(=O)c1ccc([N+](=O)[O-])s1)NCCc1ccccc1	16	.	.	6	.	.
CCOC(=O)CCC(=O)NCc1ccc2c(c1)cc(C)n2C	6	-2	-5	-10	-5	.
CCOC(=O)N1CCN(c2ccc(C(C)=O)cc2F)CC1C (stereo not given)	11	1	31*	5	22	-3
COc1ccc(S[C@@H](CCN2CC[C@H](NC(=O)OCc3ccccc3)CCC2=O)c2ccccc2)cc1	.	.	36*	11	.	2
O=S(=O)(Cc1ccccc1)N1CCN(c2ccc(-c3ccco3)nn2)CC1	.	.	.	-13	.	.
COc1ccc(/C=C2\SC(=O)N(CCNC(=O)C3=COCCO3)C2=O)cc1	-15	.	36*	2	.	-6
O=[N+]([O-])c1ccc(/C=N/Nc2ccc3ccccc3c2)o1	.	5	20	.	-2	.
CC(C)(C)S(=O)N1Cc2cc(C(=O)N3CCc4ccccc4C3)nc(-c3cccc(-c4cccnc4)c3)c2[C@@H]1CCO (stereo not given in full)	.	.	37*	.	.	9
COC(=O)c1cc(NS(=O)(=O)c2ccc(N3CCC(C)CC3)c([N+](=O)[O-])c2)cc(C(=O)OC)c1	4	4	34*	56*	9	-4
COc1ccc(-c2nn(-c3ccccc3)cc2C(=O)O)cc1	-2	6	2	-2	-20	.
CCOC(=O)N(C)c1c(CC)nc2c(OCCC3CCCCC3)cccn12	.	.	30*	.	.	6
O=[N+]([O-])c1cc(Br)c(Nc2ccccc2)c([N+](=O)[O-])c1	23	-2	7	-5	16	.
O=C(NCc1ccc(F)cc1)Nc1nnc([C@@H]2C[C@H](O)[C@@H](CO)O2)s1	.	.	34*	.	.	-14
CCOc1ccccc1C(=O)NN=Cc1cccc2cccnc12	.	.	.	25	.	.
COC(=O)[C@]12C[C@H](CC(=O)NCc3cccc(C(F)(F)F)c3)C(=O)N(CCC3=CCCCC3)C1=C[C@H](C(C)C)O[C@@H]2C1CC1	.	.	33*	.	.	7
Oc1cc(NCCc2cccnc2)cc2cccnc12	-2	.	41*	85*	.	13
CCCCCCCCCCCCCCCC[n+]1cccc2ccccc21	10	7	44*	16	1	70*
CCc1ccc([C@H]2[C@@H]3C(=O)C[C@@H]4C(=O)N(C)C(=O)[C@@H]4[C@@H]3CN2S(=O)(=O)c2ccc(C)cc2)cc1	.	.	30*	.	.	-7
NC(=NOC(=O)C12CC3CC(CC(C3)C1)C2)c1ccccn1	.	.	.	-1	.	.
Cn1ccc(-c2cc(=O)n(-c3ccc(S(N)(=O)=O)cc3)[nH]2)n1	.	.	.	-3	.	.
O=C(Cc1ccccc1)Nc1ccc(NC(=O)c2ccccc2)nc1	9	-5	33*	-5	20	-18
COC(CNC(=O)c1ccsc1)c1ccco1 (stereo not given)	.	.	.	17	.	.
COc1ccccc1NC(=O)COC(=O)c1ccc([N+](=O)[O-])s1	-4	5	80*	6	30	100*
CCc1ccc2ncc(C#N)c(Nc3cccc(C(F)(F)F)c3)c2c1	.	.	.	-39	.	.
SMILES	Mtb hypoxia inh	3CLpro inhibitor	CCHF vOTU inh-1	SSB-PriA inh	DUSP3 inh	CCHF vOTU inh-2
COC(=O)c1ccccc1C(=O)Nc1nnc2n1CCCS2	.	.	.	-16	.	.
CCn1nnnc1SCC(=O)N1N=C(c2cccs2)CC1c1cccs1 (stereo not given)	9	.	30*	-10	.	-14
CN(C)S(=O)(=O)c1ccc(-c2nnc(NC(=O)Cc3ccc4c(c3)OCO4)o2)cc1	.	.	.	-1	.	.
CNc1cc(N2CCCCCC2)ccc1[N+](=O)[O-]	7	5	-4	27	19	.
CCOc1ccc2noc3c2c1C(=O)c1ccccc1-3	.	3	87*	0	7	37*
CCOC(=O)c1cc2sc(C)cc2n1CC(=O)NCc1ccc(F)cc1	-4	-1	30*	-2	3	-17
O=[N+]([O-])c1cc([N+](=O)[O-])c2c(=Nc3ccccc3)n(-c3ccccc3)n(O)c2c1	23	4	31*	63*	17	1
O=C1C[C@@H](O)[C@H](O)c2cccc(O)c21	.	.	45*	.	.	-2
COc1ccc(S(=O)(=O)NCC(c2ccco2)N2CCc3ccccc3C2)cc1 (stereo not given)	2	.	35*	-6	.	-7
O=C1C(=Cc2cn(-c3ccccc3)nc2-c2ccc(OCc3ccccc3)cc2)SC(=S)N1CCS(=O)(=O)O	.	.	30*	.	.	11
CCN1C(=O)C(NC(C)=O)c2cc(Br)ccc21 (stereo not given)	.	-5	2	-13	20	.
O=C(O)c1cccc(NC2=C(n3nnc4ccccc43)C(=O)c3ccccc3C2=O)c1	14	5	79*	-8	-12	85*
Cc1ccc(C)c(-c2csc(Nc3ncccn3)n2)c1	13	2	-11	-9	.	.
NS(=O)(=O)c1ccc(N/N=C2/CCCCC2C2CCCCC2)c([N+](=O)[O-])c1 (stereo not given)	.	3	28	.	0	.
N#Cc1nc(-c2cccs2)oc1NCc1ccccc1	.	-2	-195	25	2	.
COc1cccc2c(=O)n(CC(=O)Nc3cccc(F)c3)ccc12	1	0	12	-14	19	.
Nc1nnc(-c2ccc3c(c2)OCO3)o1	.	.	.	20	.	.
O=C(NN=Cc1ccccn1)c1cc(-c2ccc3ccccc3c2)n[nH]1	8	.	.	1	.	.
CC1([N+](=O)[O-])COP(=O)(Nc2cccc(Cl)c2)OC1 (stereo not given)	.	.	38*	-8	.	-18
NC(=O)C1CCN(C2CCCC2)CC1	.	.	.	23	.	.
COc1ccc(S(=O)(=O)C2CN(C(=O)c3c(C)noc3C)C2)cc1	.	.	.	-6	.	.
Cc1cc(C)c2nc(N3C(=O)C(O)=C(C(=O)c4ccco4)C3c3ccc(O)cc3)sc2c1 (stereo not given)	0	.	34*	4	.	6
Cc1nn(-c2cccc(Cl)c2)c2c1C(c1cccnc1)C(C#N)=C(N)O2 (stereo not given)	-1	0	35*	14	19	-20
CN(C)c1ncc(C2=C(Cl)C(=O)C(N3CCCC3)=C(Cl)C2=O)s1	14	6	62*	-3	.	49*
Clc1cccc(Nc2nc(-c3ccncc3)cs2)c1	2	1	-11	-11	35	.
